Experimental data from PubChem BioAssay AID1159580 (chemical genetic matrix, 2015).
“And” between values parts separate entries of the source, which are not always exact repeats. Identical values can stand only once. About 2,000 (36%) of roughly 5,500 compounds were called active. Another 18% or so got no clear call; they are omitted. Cut-off read from the data, not from the text of the source: active = normalized growth mostly below about 0.91 (no sharp cut-off); inconclusive = no clear call, values can overlap the other calls; inactive = mostly above about 0.92. Some of the results follow.

Experiment: chemical genetic growth profiling, strain panel (AID 1159580);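 note: tested at 20 µM; growth read once vehicle control cultures reached saturation at 30 °C; 1 = growth at the plate median or of vehicle wells; lower values mean less growth of the strain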
Conditions: S. cerevisiae deletion strains, growth OD

Measured: normalized growth

Cc1cc(O)cc(O)c1C(=O)O
inactive: locus YAL021C, strain ccr4, hits give low values 0.972 | locus YAL026C, strain drs2, hits give low values 1.05 | locus YAL030W, strain snc1, hits give low values 1.02 | locus YBL061C, strain skt5, hits give low values 1.02 | locus YBR009C, strain hhf1, hits give low values 1.01 | locus YBR021W, strain FUR4, hits give low values 1.02 | locus YBR023C, strain chs3, hits give low values 1.02 | locus YBR171W, strain sec66, hits give low values 1.02 | locus YBR229C, strain ROT2, hits give low values 1.02 | locus YBR231C, strain swc5, hits give low values 1 | locus YBR279W, strain paf1, hits give low values 1.02 | locus YCL011C, strain gbp2, hits give low values 1.01 | locus YCL016C, strain dcc1, hits give low values 0.984 | locus YCL029C, strain bik1, hits give low values 1 | locus YCL061C, strain MRC1, hits give low values 1.03 | locus YCL069W, strain vba3, hits give low values 1.01 | locus YCR088W, strain abp1, hits give low values 1.02 | locus YDL005C, strain med2, hits give low values 1.03 | locus YDL035C, strain GPR1, hits give low values 1.04 | locus YDL040C, strain nat1, hits give low values 1.02 | locus YDL074C, strain BRE1, hits give low values 1.03 | locus YDL101C, strain DUN1, hits give low values 1 | locus YDL134C, strain PPH21, hits give low values 1.04 | locus YDL185W, strain tfp1, hits give low values 0.988 | locus YDL192W, strain arf1, hits give low values 1.04 | locus YDR001C, strain nth1, hits give low values 1.02 | locus YDR069C, strain doa4, hits give low values 1.03 | locus YDR101C, strain arx1, hits give low values 1.04 | locus YDR137W, strain rgp1, hits give low values 1.03 | locus YDR159W, strain sac3, hits give low values 1.06 | locus YDR162C, strain NBP2, hits give low values 1.01 | locus YDR195W, strain ref2 0.986 | locus YDR297W, strain sur2, hits give low values 1.02 | locus YDR318W, strain mcm21, hits give low values 1.01 | locus YDR334W, strain swr1, hits give low values 1.02 | locus YDR335W, strain msn5, hits give low values 1.02 | locus YDR388W, hits give low values 1 | locus YDR392W, strain spt3, hits give low values 0.897 | locus YDR502C, strain sam2, hits give low values 0.997 | locus YEL003W, strain gim4, hits give low values 1.01 | locus YEL037C, strain rad23, hits give low values 1.01 | locus YEL061C, strain CIN8 (second series), hits give low values 1.01 | locus YEL061C, strain CIN8, hits give low values 1.01 | locus YER015W, strain faa2, hits give low values 1.01 | locus YER016W, strain bim1, hits give low values 1.02 | locus YER110C, hits give low values 0.982 | locus YER111C, strain swi4, hits give low values 1.01 | locus YER155C, strain BEM2 (second series), hits give low values 1.02 | locus YER155C, strain BEM2, hits give low values 1 | locus YER167W, strain BCK2, hits give low values 1.01 | locus YFR010W, strain ubp6, hits give low values 1.02 | locus YGL078C, strain dbp3, hits give low values 0.964 | locus YGL086W, strain mad1, hits give low values 1.01 | locus YGL167C, strain pmr1, hits give low values 1.02 | locus YGL173C, strain kem1, hits give low values 1.04 | locus YGL227W, strain vid30, hits give low values 1.01 | locus YGL240W, strain doc1, hits give low values 1.02 | locus YGL248W, strain PDE1, hits give low values 1.03 | locus YGL253W, strain hxk2, hits give low values 1.05 | locus YGR078C, strain PAC10, hits give low values 1.03 | locus YGR135W, strain pre9, hits give low values 0.96 | locus YGR252W, strain gcn5, hits give low values 1.06 | locus YHR013C, strain ard1, hits give low values 1.02 | locus YHR027C, strain rpn1, hits give low values 1.01 | locus YHR030C, strain SLT2, hits give low values 1.1 | locus YHR079C, strain IRE1 (second series), hits give low values 1 | locus YHR079C, strain IRE1, hits give low values 1.08 | locus YHR094C, strain hxt1, hits give low values 1.01 | locus YHR129C, strain ARP1, hits give low values 1.02 | locus YHR142W, strain chs7, hits give low values 1.01 | locus YHR200W, strain rpn10, hits give low values 1 | locus YIL066C, strain RNR3, hits give low values 1.03 | locus YIL073C, strain SPO22, hits give low values 1 | locus YIL125W, strain kgd1, hits give low values 0.993 | locus YIR030C, strain dcg1, hits give low values 1.01 | locus YJL092W, strain hpr5, hits give low values 1.02 | locus YJL095W, strain BCK1 (second series), hits give low values 1.02 | locus YJL095W, strain BCK1, hits give low values 1.04 and 1.07 | locus YJL115W, strain asf1, hits give low values 1.02 | locus YJL129C, strain trk1, hits give low values 1.03 | locus YJL134W, strain LCB3, hits give low values 1.01 | locus YJL154C, strain vps35, hits give low values 1.01 | locus YJL164C, strain tpk1, hits give low values 0.997 | locus YJL166W, strain qcr8, hits give low values 1.03 | locus YJL168C, strain set2, hits give low values 1.02 | locus YJL187C, strain SWE1 (second series), hits give low values 1.01 | locus YJL187C, strain SWE1, hits give low values 1.02
